# Reference: PubChem BioAssay (Tox21)
# Active and inactive are the calls of the source. A call without a number means that no potency is given here. Calls follow the shape of the dose curve; as a rule, active = well fitted activation curve with a large enough effect in the repeat runs; inconclusive = weak or mixed curves; inactive = flat fitted curve, though single readings scatter.
# Target: KiSS-1 receptor (Homo sapiens) (UniProt Q969F8)
# Experiment: Human kisspeptin (KISS1R) small molecule agonists, calcium flux assay in KISS1R-HEK293 cells (AID 1920064)
# Summary of the method: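 After overnight (18 h) culture at 37 C/5% CO2, human KISS1R-HEK293 cells received calcium dye for 1 h, then test compound; emission at 540 nm (excitation 480 nm) was tracked for 3 min.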
# Chain of KiSS-1 receptor (Homo sapiens) (Q969F8 whole entry, looked up): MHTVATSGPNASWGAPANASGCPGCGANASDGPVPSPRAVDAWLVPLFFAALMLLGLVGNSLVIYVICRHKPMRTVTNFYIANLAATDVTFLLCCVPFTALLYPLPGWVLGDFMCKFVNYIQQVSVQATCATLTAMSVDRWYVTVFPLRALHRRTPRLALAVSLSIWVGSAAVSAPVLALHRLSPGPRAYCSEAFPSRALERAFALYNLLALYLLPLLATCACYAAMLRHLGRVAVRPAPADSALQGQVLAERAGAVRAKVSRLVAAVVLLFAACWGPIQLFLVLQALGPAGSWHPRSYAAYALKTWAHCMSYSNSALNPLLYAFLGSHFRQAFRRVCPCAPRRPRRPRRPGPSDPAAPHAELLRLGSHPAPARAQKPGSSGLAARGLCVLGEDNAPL
row,Compound,Potency
1,COc1ccc(C)cc1N,inactive
2,O=S(=O)(O)c1ccc2nc(-c3ccccc3)[nH]c2c1,inactive
3,CC(=O)C1=C(C)[C@@H]2C[C@@]3(C1)[C@H](C)CC[C@H]3C2(C)C,inactive
4,CN(C)Cc1cc(CN(C)C)c(O)c(CN(C)C)c1,inactive
5,O=C(Oc1ccccc1)c1ccccc1O,inactive
6,Nc1ccccc1[N+](=O)[O-],inactive
7,C#CC1(O)CC[C@H]2[C@@H]3CCC4=CCCC[C@@H]4[C@H]3CC[C@@]21C (some centres not stated),inactive
8,CC1COC(=O)O1 (configuration not stated),inactive
9,OC(CCl)CCl,inactive
10,O=C(O)c1ccc(O)cc1,inactive
11,CCCCCCC(=O)O,inactive
12,C#CCN(C)Cc1ccccc1,inactive
13,CC1(C)C(=O)N(Cl)C(=O)N1Cl,inactive
14,C=CN1CCCC1=O,inactive
15,CCCCCCCCCCCCO,inactive
16,COC(=O)C(C)Oc1ccc(Oc2ncc(C(F)(F)F)cc2Cl)cc1 (configuration not stated),inactive
17,CC(C)CC(C)CC(O)CC(C)C (configuration not stated),inactive
18,CCCCCCCCCCCCCC[N+](C)(C)C,inactive
19,Cc1cccc(O)c1,inactive

row,Compound,Potency
1,Cc1cc(Cc2ccc(N)c(C)c2)ccc1N,inactive
2,NCCCCCCN,inactive
3,CCNC(=S)NCC,inactive
4,OCCOCCN1CCN(C(c2ccccc2)c2ccc(Cl)cc2)CC1 (configuration not stated),inactive
5,COC(=O)c1ccccc1O,inactive
6,C[Si](C)(C)N[Si](C)(C)C,inactive
7,Cc1cc(Cc2cc(C)cc(C(C)(C)C)c2O)c(O)c(C(C)(C)C)c1,inactive
8,CCCCC/C(C=O)=C\c1ccccc1,inactive
9,CCCCCCCC/C=C\CCCCCCCC(=O)O,inactive
10,NCCNc1cccc2ccccc12,inactive
11,COC(=O)c1cccc(C(=O)OC)c1,inactive
12,O=C1C(N(CO)C(=O)NCO)N(CO)C(=O)N1CO (configuration not stated),inactive
13,CC(=O)N[C@@H](CS)C(=O)O,inactive
14,c1ccc2cc3c(ccc4ccccc43)cc2c1,inactive
15,CCCCC(CC)COC(=O)CS (configuration not stated),inactive
16,CCCCCCCCCCCCCCCC(=O)OC(C)C,inactive
17,C=CC(C)(CCC=C(C)C)OC(C)=O (configuration not stated),inactive
18,CCCCCCCCO,inactive
19,CCCN(CCC)S(=O)(=O)c1ccc(C(=O)O)cc1,inactive

row,Compound,Potency
1,CCc1cccc2c3c([nH]c12)C(CC)(CC(=O)O)OCC3 (configuration not stated),inactive
2,COC(=O)c1cccnc1,inactive
3,CCCCCCCCCC,inactive
4,CCC(O)OCCCOC (configuration not stated),inactive
5,Oc1c(Cl)cc(Cl)cc1Sc1cc(Cl)cc(Cl)c1O,inactive
6,CN(C)CCOC(C)(c1ccccc1)c1ccccn1 (configuration not stated),inactive
7,c1ccc2c(c1)ccc1ccccc12,inactive
8,Cc1cccc(Nc2cc(Cl)nc(SCC(=O)O)n2)c1C,inactive
9,O=C(O)CCCCC1CCSS1 (configuration not stated),inactive
10,C[C@]12CCC(=O)C=C1CC[C@@H]1[C@@H]2C(=O)C[C@@]2(C)[C@H]1CC[C@]2(O)C(=O)CO,inactive
11,Cc1c(OCC(F)(F)F)ccnc1CS(=O)c1nc2ccccc2[nH]1 (configuration not stated),inactive
12,NC(=O)N/N=C/c1ccc([N+](=O)[O-])o1,inactive
13,CC(C)(Oc1ccc(Cl)cc1)C(=O)O,inactive
14,CCCCCNCCCCC,inactive
15,CC1(C)S[C@@H]2[C@H](NC(=O)COc3ccccc3)C(=O)N2[C@H]1C(=O)O,inactive
16,COc1cc([C@H]2Oc3cc([C@H]4Oc5cc(O)cc(O)c5C(=O)[C@@H]4O)ccc3O[C@@H]2CO)ccc1O,inactive
17,Cc1ccc([N+](=O)[O-])cc1N,inactive
18,CC(=O)NS(=O)(=O)c1ccc(N)cc1,inactive
19,CCCCCCCCCCCCN,inactive
